Compound activity as filed in PubChem.
An excerpt weighted towards active compounds, which were near 4.7% of everything screened.
TRHR PAM: allosteric enhancers of human TRH receptor | TRHR cells, fluo-8 calcium fluorescence, EC20 TRH enhancement | enhancement, % at 2 µM | hit rate 0.66% among 360,000 | AID 493056; in the data active = enhancement above about 30%; note: 0% is about no effect
Target sequence (P34981 whole entry, looked up): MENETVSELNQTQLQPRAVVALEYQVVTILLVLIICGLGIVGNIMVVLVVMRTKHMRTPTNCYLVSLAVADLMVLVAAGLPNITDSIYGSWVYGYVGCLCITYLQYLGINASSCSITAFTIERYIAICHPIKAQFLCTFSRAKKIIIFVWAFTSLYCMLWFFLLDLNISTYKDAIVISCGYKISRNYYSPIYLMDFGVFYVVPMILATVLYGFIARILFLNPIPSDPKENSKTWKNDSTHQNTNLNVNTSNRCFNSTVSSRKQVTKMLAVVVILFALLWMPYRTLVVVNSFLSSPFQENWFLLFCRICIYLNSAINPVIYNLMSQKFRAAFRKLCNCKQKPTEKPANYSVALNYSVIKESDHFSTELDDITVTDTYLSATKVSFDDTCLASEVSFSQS
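TRHR-expressing cells loaded with fluo-8 calcium dye were read kinetically (ex 480/em 530) during compound addition, then stimulated with an EC20 of TRH (10 nM final). Enhancement of the Gq-mediated intracellular calcium response was scored.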
D1 potentiator: potentiators of human D1 dopamine receptor; P21728; HEK293 TREx D1 cells, calcium flux, dopamine EC20 potentiation; potentiation, % at 10 µM; hit rate 0.036% among 360,000; in the data active = potentiation above about 30%; note: 0% is about no effect
D1 antagonist: antagonists of human D1 dopamine receptor | P21728 | HEK293 TREx D1 cells, calcium flux, dopamine EC80; stronger effect = lower value | activity change, negative = inhibition, % at 10 µM | hit rate 3.2% among 360,000 | AID 504652; in the data active = activity change below about -30%; note: % is set by controls: 0 for no effect and ±100 for the full control effect
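HEK293 T-REx cells expressing inducible, force-coupled D1 receptor; no-wash Ca dye, 30–90 min RT. Cmpd → 180 s read at 1 Hz → EC80 DA → 180 s read.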
TRHR agonist: activates the human TRH receptor; P34981; TRHR cells, calcium flux fluo-8, FDSS agonist mode; activation, % at 2 µM; hit rate 0.18% among 360,000; AID 493084; note: 0% is about no effect
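TRHR-expressing cells, plated overnight in medium with 10% serum, were loaded with fluo-8 calcium dye at room temperature. After a 10 s baseline, library compound was pin-added and calcium release was recorded kinetically (ex 480/em 530) as agonist response.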
D1 ag: activates the human D1 dopamine receptor; HEK293 T-REx D1 cells, calcium flux, agonist mode; hit rate 1% among 360,000; activation, % at 2 µM; P21728; note: 0% is about no effect
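Inducible HEK293 T-REx D1 cells, force-coupled to calcium signalling, were plated at 4000 cells/well with tetracycline and held overnight at 30 C. After no-wash calcium dye loading, compound-evoked calcium rise over 180 s flagged agonists.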
Active calls of the source: *. Cut-off read from the data, not from the text of the source, unless noted: active = activation above about 30%; inactive = the rest.

What do the screens show for `Cc1ccc(S(=O)(=O)c2cnc(SCC(=O)Nc3cccc(Cl)c3)nc2N)cc1C`?
TRHR PAM: 0; D1 potentiator: 0; D1 antagonist: -3; TRHR agonist: -1; D1 ag: 11

Results for O=C(NCc1ccccc1)NC1CC2CCC(C1)N2Cc1ccco1 (configuration not stated) ?
TRHR PAM: -1; D1 potentiator: -5; D1 antagonist: -5; TRHR agonist: 1; D1 ag: 6

Results for COc1ccc(Nc2c3ccccc3nc3ccccc23)cc1 ?
TRHR PAM: 0; D1 potentiator: -8; D1 antagonist: -95*; TRHR agonist: 0; D1 ag: 19

Results for Cc1ccc(S(=O)(=O)N2CCOC23CCN(C(=O)c2cc(Cl)ccc2Cl)CC3)cc1 ?
TRHR PAM: -4; D1 potentiator: -9; D1 antagonist: -25; TRHR agonist: 0; D1 ag: 7

How did Cc1cc(C)c(S(=O)(=O)NCCc2cc3ccc(C)cc3[nH]c2=O)c(C)c1 do in these assays?
TRHR PAM: 3; D1 potentiator: -6; D1 antagonist: 0; TRHR agonist: -1; D1 ag: -1

How did O=C(OC1CCCCC1=O)c1ccc(S(=O)(=O)Nc2ccccc2)cc1 (configuration not stated) do in these assays?
TRHR PAM: 13; D1 potentiator: 2; D1 antagonist: -10; TRHR agonist: 1; D1 ag: 35*

What do the screens show for `O=C(O)CCN(CCC(=O)O)c1ccccc1`?
TRHR PAM: 5; D1 potentiator: -4; D1 antagonist: -93*; TRHR agonist: 1; D1 ag: 2

Results for Cc1cc(C)cc(-n2c(C)cc(/C=N\NC(=O)COc3cccc4cccnc34)c2C)c1 ?
TRHR PAM: -2; D1 potentiator: 3; D1 antagonist: 11; TRHR agonist: 0; D1 ag: 45*

Results for CCCCN(CCCC)CCNC(=O)c1cn(C)c2ccc(S(=O)(=O)N3CCOCC3)cc2c1=O ?
TRHR PAM: -1; D1 potentiator: 1; D1 antagonist: -35*; TRHR agonist: -1; D1 ag: 0

How did COc1cn(CC(=O)Nc2ccc(F)cc2)c(CN2CCCCC2)cc1=O do in these assays?
TRHR PAM: 15; D1 potentiator: -2; D1 antagonist: 7; TRHR agonist: 0; D1 ag: 1

Results for Cc1cc(OCC(=O)N2CCN(c3ccccc3)CC2)c2c(C)cc(=O)oc2c1 ?
TRHR PAM: -2; D1 potentiator: 1; D1 antagonist: 13; TRHR agonist: 0; D1 ag: 1

Results for O=C(Nc1ccc2c(c1)OCO2)N1CCN(c2ccccc2)CC1 ?
TRHR PAM: 2; D1 potentiator: -4; D1 antagonist: 0; TRHR agonist: 0; D1 ag: 1

How did COc1cc(NC(=O)C2CCN(c3nnc(C)c4c(C)n(-c5ccccc5)nc34)CC2)cc(OC)c1 do in these assays?
TRHR PAM: 5; D1 potentiator: -2; D1 antagonist: -40*; TRHR agonist: -1; D1 ag: 2

How did Cc1ccc(NC(=O)CN(C)CC(=O)Nc2ccc(F)c(Cl)c2)cc1 do in these assays?
TRHR PAM: 2; D1 potentiator: 3; D1 antagonist: -55*; TRHR agonist: 0; D1 ag: 2

What do the screens show for `COc1ccc(NC(=O)c2ccc(COc3ccccc3Br)o2)cc1OC`?
TRHR PAM: 16; D1 potentiator: -8; D1 antagonist: -37*; TRHR agonist: -2; D1 ag: 1

Results for Cc1ccc(Cn2c(=O)c3c(nc4n3CCN4c3cc(C)cc(C)c3)n(C)c2=O)cc1 ?
TRHR PAM: -7; D1 potentiator: -4; D1 antagonist: 7; TRHR agonist: 0; D1 ag: -1

What do the screens show for `Cc1cccc(C(=O)N2CCc3cc(-c4csc(NC(=O)CN5CCCC5)n4)ccc32)c1`?
TRHR PAM: 2; D1 potentiator: 7; D1 antagonist: -31*; TRHR agonist: 0; D1 ag: 7

What do the screens show for `CC(=O)c1cc2c(cc1N/C(=N/S(=O)(=O)c1ccc(C)cc1)c1ccc(F)cc1)OCO2`?
TRHR PAM: 2; D1 potentiator: 0; D1 antagonist: 3; TRHR agonist: 0; D1 ag: 4

How did O=C1CCc2cc(S(=O)(=O)Nc3ccccc3Cl)ccc2N1 do in these assays?
TRHR PAM: 2; D1 potentiator: -2; D1 antagonist: -7; TRHR agonist: 0; D1 ag: 3
